Reference: the supplement of paper PMC10849652
The full data set covers some 7,900 targets. This sample favours those with a hit. About 0.6% of all pairs of compound and target were hits.

What was measured:
Test in all cases: log2 fold change, soluble protein after heating vs DMSO (PISA); higher = thermal stabilisation; K562 cells, 10 uM, 30 min; active = over 0.2 and 3.5 SD of the protein, either way, in both replicates (recomputed)
[1] = compound: C1=CC=C(C=C1)[C@H](COC2=CC3=C(C=C2)NC(=O)N3)NC(=O)C4=CC=CN(C4=O)CC5=CC(=C(C=C5)F)F
Outline: (§1)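 K562 cells (2×10^6 cells/mL) were treated with 10 μM compound for 30 min, and aliquots were heated for 3 min over 48°C-58°C. Pooled aliquots were extracted in PBS with 0.5% NP-40 at 4°C, and the supernatant after 21,000xg for 90 min was measured by TMTpro 16plex LC-MS/MS with channel sums equalised. Reported thermal stability, relative to control samples and from duplicates, is a log2 fold change.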

[2] = compound: CC1=C(SC2=C1C(=N[C@H](C3=NN=C(N32)C)CC(=O)N)C4=CC=C(C=C4)Cl)C
Outline: as §1

[3] = compound: CC1=C2C(=CC=C1)N=C(N(C2=O)C3=CC=CC=C3C)CN4C=NC5=C(N=CN=C54)N
Outline: as §1

[4] = compound: Cc1sc2c(c1C)C(c1ccc(Cl)cc1)=N[C@@H](CC(=O)OC(C)(C)C)c1nnc(C)n1-2
Outline: as §1

[5] = compound: c1ccc([C@@H]2C[C@H]2NC2CCNCC2)cc1
Outline: as §1

Measured: log2 fold change

RRP36 (UniProt Q96EU6)
inactive: [1] 0.119 | [2] -0.266 | [3] -0.228 | [4] 0.245 | [5] 0.019

RBM17 (UniProt Q96I25)
Chain of UniProt Q96I25 (Q96I25 whole entry, looked up): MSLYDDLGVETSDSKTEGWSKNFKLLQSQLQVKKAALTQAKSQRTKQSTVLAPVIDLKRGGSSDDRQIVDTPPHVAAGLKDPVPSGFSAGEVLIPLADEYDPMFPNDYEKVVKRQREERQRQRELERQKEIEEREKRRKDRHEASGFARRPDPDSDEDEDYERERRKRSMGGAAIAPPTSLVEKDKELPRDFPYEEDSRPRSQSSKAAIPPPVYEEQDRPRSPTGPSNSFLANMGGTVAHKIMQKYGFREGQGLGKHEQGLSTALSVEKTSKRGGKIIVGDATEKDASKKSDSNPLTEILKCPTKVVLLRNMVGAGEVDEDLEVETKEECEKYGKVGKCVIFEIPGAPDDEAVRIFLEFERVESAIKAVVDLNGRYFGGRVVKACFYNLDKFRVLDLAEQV
inactive: [1] -0.038 | [2] 0.017 | [3] 0.049 | [4] 0.003 | [5] -0.013

RPS27A (UniProt P62979)
inactive: [1] 0.076 | [2] -0.111 | [3] -0.281 | [4] 0.108 | [5] -0.025

RBM33 (UniProt Q96EV2)
inactive: [1] 0.002 | [2] -0.018 | [3] 0.029 | [4] -0.004 | [5] 0.012

RRAGC (UniProt Q9HB90)
inactive: [1] 0.009 | [2] 0.104 | [3] 0.095 | [4] -0.041 | [5] 0.009

SCD (UniProt O00767)
inactive: [1] 0.011 | [2] -0.019 | [3] 0.012 | [4] 0.054 | [5] 0.027

SAFB2 (UniProt Q14151)
inactive: [1] 0.051 | [2] -0.087 | [3] -0.103 | [4] 0.045 | [5] 0

RPAIN isoform 8 (UniProt Q86UA6)
Chain of UniProt Q86UA6 (Q86UA6 whole entry, looked up): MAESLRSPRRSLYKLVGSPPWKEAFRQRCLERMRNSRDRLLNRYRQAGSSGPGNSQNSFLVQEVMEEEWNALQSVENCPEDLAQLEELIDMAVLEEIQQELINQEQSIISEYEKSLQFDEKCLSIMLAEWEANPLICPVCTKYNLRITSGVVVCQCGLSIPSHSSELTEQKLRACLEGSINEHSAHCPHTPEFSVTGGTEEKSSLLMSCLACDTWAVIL
inactive: [1] 0.026 | [2] 0.057 | [3] 0.046 | [4] -0.038 | [5] 0.006

RPS25 (UniProt P62851)
inactive: [1] 0.046 | [2] -0.166 | [3] -0.139 | [4] 0.09 | [5] 0.002

RAB9A (UniProt P51151)
Chain of UniProt P51151 (P51151 whole entry, looked up): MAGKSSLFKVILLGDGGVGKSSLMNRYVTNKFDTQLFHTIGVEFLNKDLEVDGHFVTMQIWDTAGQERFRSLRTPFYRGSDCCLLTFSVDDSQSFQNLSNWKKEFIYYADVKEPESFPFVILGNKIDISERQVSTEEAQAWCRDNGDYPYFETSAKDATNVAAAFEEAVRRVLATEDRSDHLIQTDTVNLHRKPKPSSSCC
inactive: [1] 0.024 | [2] 0.088 | [3] 0.065 | [4] -0.04 | [5] 0.001

SLBP (UniProt Q14493)
inactive: [1] -0.092 | [2] -0.056 | [3] 0.042 | [4] 0.059 | [5] 0.034

RBM39 (UniProt Q14498)
inactive: [1] 0.015 | [2] -0.004 | [3] -0.02 | [4] 0.019 | [5] 0.158

RAC1 (UniProt P63000)
inactive: [1] -0.046 | [2] 0.017 | [3] -0.111 | [4] -0.098 | [5] 0.033

RRP12 (UniProt Q5JTH9)
Chain of UniProt Q5JTH9 (Q5JTH9 whole entry, looked up): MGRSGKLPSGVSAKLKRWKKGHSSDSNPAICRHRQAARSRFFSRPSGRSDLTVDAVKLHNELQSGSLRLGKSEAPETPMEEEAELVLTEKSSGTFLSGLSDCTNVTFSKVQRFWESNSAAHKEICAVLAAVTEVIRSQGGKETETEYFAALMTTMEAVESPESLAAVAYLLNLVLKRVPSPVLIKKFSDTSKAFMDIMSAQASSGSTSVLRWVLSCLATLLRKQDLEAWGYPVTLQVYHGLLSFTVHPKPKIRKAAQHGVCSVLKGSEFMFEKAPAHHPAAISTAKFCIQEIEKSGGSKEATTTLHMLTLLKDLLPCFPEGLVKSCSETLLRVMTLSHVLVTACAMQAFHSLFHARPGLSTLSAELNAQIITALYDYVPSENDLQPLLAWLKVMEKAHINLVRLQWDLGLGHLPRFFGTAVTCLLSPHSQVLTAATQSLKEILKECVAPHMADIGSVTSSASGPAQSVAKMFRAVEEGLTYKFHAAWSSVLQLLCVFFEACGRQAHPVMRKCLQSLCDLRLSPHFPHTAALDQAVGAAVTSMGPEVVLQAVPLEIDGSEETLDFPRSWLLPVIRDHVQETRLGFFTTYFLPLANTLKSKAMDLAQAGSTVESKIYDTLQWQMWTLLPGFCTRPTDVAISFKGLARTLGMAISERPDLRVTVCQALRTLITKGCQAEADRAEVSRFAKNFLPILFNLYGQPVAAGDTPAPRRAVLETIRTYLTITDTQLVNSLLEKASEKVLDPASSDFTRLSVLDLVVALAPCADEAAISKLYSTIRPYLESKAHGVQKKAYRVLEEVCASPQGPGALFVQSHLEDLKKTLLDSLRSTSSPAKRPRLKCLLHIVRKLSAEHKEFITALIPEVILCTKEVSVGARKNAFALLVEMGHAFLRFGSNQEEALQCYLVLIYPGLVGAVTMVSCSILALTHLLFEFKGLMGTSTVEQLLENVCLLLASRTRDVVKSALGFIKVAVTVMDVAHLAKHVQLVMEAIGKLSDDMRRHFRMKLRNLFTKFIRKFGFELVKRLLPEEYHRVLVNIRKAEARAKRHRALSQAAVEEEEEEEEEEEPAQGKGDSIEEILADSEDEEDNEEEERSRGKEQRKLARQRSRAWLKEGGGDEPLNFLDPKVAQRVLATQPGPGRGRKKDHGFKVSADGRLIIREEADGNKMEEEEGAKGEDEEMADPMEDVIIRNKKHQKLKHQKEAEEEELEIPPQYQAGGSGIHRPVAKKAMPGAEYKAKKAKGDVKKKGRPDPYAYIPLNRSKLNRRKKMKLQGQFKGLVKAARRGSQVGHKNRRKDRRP
inactive: [1] -0.015 | [2] -0.068 | [3] 0.045 | [4] 0.001 | [5] 0

RAVER1 (UniProt E9PAU2)
inactive: [1] -0.138 | [2] -0.204 | [3] 0.283 | [4] -0.19 | [5] 0.053

RAB5C isoform 2 (UniProt P51148)
inactive: [1] -0.007 | [2] -0.009 | [3] -0.022 | [4] 0.011 | [5] 0.018

RPS13 (UniProt P62277)
inactive: [1] 0.142 | [2] -0.234 | [3] -0.246 | [4] 0.213 | [5] 0

RSL1D1 (UniProt O76021)
inactive: [1] 0.18 | [2] -0.349 | [3] -0.241 | [4] 0.178 | [5] 0.031

RRS1 (UniProt Q15050)
inactive: [1] 0.168 | [2] -0.368 | [3] -0.187 | [4] 0.246 | [5] -0.006

RNF185 (UniProt Q96GF1)
inactive: [1] -0.157 | [2] 0 | [3] 0.006 | [4] 0.104 | [5] -0.168

RRP9 (UniProt O43818)
inactive: [1] 0.036 | [2] -0.136 | [3] 0.02 | [4] 0.015 | [5] 0.1

RAC3 (UniProt P60763)
inactive: [1] -0.006 | [2] 0.028 | [3] 0.029 | [4] -0.025 | [5] -0.147

RHEB (UniProt Q15382)
inactive: [1] 0.008 | [2] 0.04 | [3] 0.055 | [4] -0.048 | [5] -0.001

RPS3A (UniProt P61247)
inactive: [1] 0.053 | [2] -0.162 | [3] -0.139 | [4] 0.099 | [5] 0

RIOK3 (UniProt O14730)
Chain of UniProt O14730 (O14730 whole entry, looked up): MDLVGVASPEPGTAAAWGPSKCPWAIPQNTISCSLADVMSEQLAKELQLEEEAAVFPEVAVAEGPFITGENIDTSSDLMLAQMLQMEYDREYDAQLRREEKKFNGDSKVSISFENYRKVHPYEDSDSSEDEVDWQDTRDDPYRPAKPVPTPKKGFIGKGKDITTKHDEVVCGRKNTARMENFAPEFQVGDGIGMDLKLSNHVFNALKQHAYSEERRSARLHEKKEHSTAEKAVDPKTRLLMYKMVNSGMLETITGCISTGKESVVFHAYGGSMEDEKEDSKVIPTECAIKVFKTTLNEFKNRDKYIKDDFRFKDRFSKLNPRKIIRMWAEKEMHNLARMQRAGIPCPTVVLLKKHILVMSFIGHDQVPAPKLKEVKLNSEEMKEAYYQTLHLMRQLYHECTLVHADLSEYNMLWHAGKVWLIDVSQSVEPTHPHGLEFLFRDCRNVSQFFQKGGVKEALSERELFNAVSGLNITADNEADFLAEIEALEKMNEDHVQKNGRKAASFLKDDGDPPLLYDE
inactive: [1] -0.015 | [2] -0.008 | [3] -0.016 | [4] -0.008 | [5] 0.024

RAB3D (UniProt O95716)
inactive: [1] 0.023 | [2] -0.105 | [3] 0.007 | [4] -0.082 | [5] 0.201

RCC1 isoform 2 (UniProt P18754)
inactive: [1] -0.175 | [2] 0.096 | [3] 0.176 | [4] 0.012 | [5] -0.058

SCLT1 (UniProt Q96NL6)
inactive: [1] 0.078 | [2] 0.215 | [3] 0.222 | [4] 0.001 | [5] -0.039

RNF187 (UniProt Q5TA31)
inactive: [1] -0.047 | [2] 0.07 | [3] -0.033 | [4] -0.083 | [5] -0.033

SEC24A (UniProt O95486)
inactive: [1] -0.022 | [2] 0.02 | [3] 0.014 | [4] -0.027 | [5] -0.021

RPS12 (UniProt P25398)
inactive: [1] 0.032 | [2] -0.092 | [3] -0.066 | [4] 0.011 | [5] -0.019

SART3, A0A499FI31
inactive: [1] -0.008 | [2] 0.015 | [3] 0.056 | [4] -0.08 | [5] -0.006

RIOK2 (UniProt Q9BVS4)
inactive: [1] 0.034 | [2] -0.038 | [3] -0.119 | [4] 0.116 | [5] -0.009

RBM4 (UniProt Q9BWF3)
inactive: [1] -0.029 | [2] -0.074 | [3] -0.011 | [4] 0.009 | [5] 0.073

ROR2 (UniProt Q01974)
inactive: [1] -0.062 | [2] 0.004 | [3] 0.023 | [4] -0.048 | [5] -0.035

RBM8A (UniProt Q9Y5S9)
inactive: [1] -0.02 | [2] -0.005 | [3] -0.062 | [4] 0.029 | [5] 0.045

RPRD1B (UniProt Q9NQG5)
inactive: [1] -0.006 | [2] 0.06 | [3] 0.043 | [4] 0.009 | [5] 0.014

RDH10 (UniProt Q8IZV5)
inactive: [1] 0.113 | [2] 0.08 | [3] 0.098 | [4] -0.058 | [5] -0.031

SDHC (UniProt Q99643)
inactive: [1] -0.052 | [2] 0.004 | [3] -0.056 | [4] -0.018 | [5] 0.163

RPS4X (UniProt P62701)
inactive: [1] 0.105 | [2] -0.255 | [3] -0.232 | [4] 0.148 | [5] 0.001

SLC12A9 (UniProt Q9BXP2)
inactive: [1] 0.013 | [2] -0.002 | [3] 0.014 | [4] -0.035 | [5] 0.028

RAB5IF isoform 5 (UniProt Q9BUV8)
inactive: [1] 0.003 | [2] 0.101 | [3] 0.024 | [4] -0.08 | [5] 0.028

SERPINA7 (UniProt P05543)
Chain of UniProt P05543 (P05543 whole entry, looked up): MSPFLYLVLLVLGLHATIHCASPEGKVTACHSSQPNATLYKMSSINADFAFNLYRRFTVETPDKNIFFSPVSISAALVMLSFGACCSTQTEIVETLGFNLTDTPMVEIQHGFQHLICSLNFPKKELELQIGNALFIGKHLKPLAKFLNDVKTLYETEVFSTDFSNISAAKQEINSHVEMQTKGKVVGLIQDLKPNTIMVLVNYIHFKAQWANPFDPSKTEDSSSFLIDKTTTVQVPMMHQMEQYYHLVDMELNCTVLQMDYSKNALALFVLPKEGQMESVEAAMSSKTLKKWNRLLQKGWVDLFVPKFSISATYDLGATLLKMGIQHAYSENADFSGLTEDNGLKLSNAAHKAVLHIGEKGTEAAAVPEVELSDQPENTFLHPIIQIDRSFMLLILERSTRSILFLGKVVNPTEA
inactive: [1] -0.014 | [2] -0.001 | [3] 0.1 | [4] 0.12 | [5] 0.128

RBM25 (UniProt P49756)
inactive: [1] -0.025 | [2] 0 | [3] 0.005 | [4] 0.051 | [5] 0.112

SEH1L isoform 1 (UniProt Q96EE3)
inactive: [1] -0.003 | [2] 0.06 | [3] -0.003 | [4] -0.014 | [5] 0.017

RAD50 isoform 2 (UniProt Q92878)
Chain of UniProt Q92878 (Q92878 whole entry, looked up): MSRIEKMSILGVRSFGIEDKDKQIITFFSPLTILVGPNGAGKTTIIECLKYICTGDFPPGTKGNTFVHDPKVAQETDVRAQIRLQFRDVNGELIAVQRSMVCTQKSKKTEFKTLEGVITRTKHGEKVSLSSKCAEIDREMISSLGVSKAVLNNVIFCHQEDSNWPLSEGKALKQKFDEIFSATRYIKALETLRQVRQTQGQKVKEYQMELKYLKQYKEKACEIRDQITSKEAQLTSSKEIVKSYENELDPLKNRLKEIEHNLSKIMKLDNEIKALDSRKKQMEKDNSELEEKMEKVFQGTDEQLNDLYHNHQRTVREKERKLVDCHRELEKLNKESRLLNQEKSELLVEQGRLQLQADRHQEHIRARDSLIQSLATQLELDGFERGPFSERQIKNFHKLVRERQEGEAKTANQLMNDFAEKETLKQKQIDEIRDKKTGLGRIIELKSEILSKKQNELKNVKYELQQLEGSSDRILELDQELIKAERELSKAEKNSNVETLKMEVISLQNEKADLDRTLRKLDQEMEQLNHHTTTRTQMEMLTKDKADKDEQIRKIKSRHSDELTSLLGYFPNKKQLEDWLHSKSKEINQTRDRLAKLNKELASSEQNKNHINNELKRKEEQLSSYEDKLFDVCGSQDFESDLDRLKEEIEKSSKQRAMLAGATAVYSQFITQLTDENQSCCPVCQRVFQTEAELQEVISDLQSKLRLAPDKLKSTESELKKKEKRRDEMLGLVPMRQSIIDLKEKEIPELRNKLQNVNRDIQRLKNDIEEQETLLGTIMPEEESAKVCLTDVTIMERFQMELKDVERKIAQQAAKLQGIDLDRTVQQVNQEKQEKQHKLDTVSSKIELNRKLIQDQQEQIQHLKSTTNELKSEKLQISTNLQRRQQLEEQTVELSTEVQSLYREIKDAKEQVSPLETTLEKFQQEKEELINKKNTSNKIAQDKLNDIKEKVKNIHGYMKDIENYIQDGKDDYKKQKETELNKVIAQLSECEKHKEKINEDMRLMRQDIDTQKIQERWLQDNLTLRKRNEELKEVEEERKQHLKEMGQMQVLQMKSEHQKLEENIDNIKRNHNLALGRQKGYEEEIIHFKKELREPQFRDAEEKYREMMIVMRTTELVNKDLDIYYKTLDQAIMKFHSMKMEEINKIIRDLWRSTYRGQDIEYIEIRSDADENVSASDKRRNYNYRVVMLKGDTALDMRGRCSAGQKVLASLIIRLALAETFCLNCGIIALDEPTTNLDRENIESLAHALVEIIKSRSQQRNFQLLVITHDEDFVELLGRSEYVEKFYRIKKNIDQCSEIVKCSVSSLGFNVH
inactive: [1] -0.006 | [2] 0.017 | [3] 0.061 | [4] 0 | [5] 0.014

RPS21 (UniProt P63220)
inactive: [1] -0.008 | [2] -0.047 | [3] 0.028 | [4] 0.017 | [5] 0.02

RIPK1 (UniProt Q13546)
Chain of UniProt Q13546 (Q13546 whole entry, looked up): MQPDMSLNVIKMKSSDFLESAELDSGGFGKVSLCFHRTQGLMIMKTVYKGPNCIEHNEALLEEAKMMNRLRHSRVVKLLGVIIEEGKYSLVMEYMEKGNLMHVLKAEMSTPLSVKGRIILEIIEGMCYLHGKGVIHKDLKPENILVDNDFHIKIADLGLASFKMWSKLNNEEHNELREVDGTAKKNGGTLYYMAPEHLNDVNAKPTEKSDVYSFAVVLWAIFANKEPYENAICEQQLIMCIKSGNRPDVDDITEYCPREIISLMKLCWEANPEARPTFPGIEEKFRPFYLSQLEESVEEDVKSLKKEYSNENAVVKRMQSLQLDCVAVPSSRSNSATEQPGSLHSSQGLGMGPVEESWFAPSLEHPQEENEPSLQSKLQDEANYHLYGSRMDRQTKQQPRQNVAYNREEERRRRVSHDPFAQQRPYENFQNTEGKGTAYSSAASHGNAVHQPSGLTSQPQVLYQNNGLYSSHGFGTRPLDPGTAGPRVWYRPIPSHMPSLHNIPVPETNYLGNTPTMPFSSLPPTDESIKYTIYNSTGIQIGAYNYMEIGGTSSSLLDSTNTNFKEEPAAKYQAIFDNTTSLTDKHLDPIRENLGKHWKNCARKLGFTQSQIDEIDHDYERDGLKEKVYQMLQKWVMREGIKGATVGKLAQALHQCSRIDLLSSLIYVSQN
inactive: [1] -0.058 | [2] -0.134 | [3] 0.033 | [4] -0.048 | [5] -0.049

SETMAR (UniProt Q53H47)
inactive: [1] 0.001 | [2] 0.096 | [3] 0.033 | [4] -0.031 | [5] -0.02

RB1CC1 (UniProt Q8TDY2)
inactive: [1] 0.198 | [2] 0.096 | [3] 0.032 | [4] 0.029 | [5] -0.063

RNF220 (UniProt Q5VTB9)
inactive: [1] 0.004 | [2] 0.072 | [3] 0.14 | [4] -0.045 | [5] 0.038

SELENOH (UniProt Q8IZQ5)
inactive: [1] 0.049 | [2] -0.107 | [3] -0.258 | [4] -0.028 | [5] 0.08

RPA3 (UniProt P35244)
inactive: [1] 0.008 | [2] 0.09 | [3] -0.055 | [4] -0.146 | [5] -0.03
